Screening data: PubChem, National Center for Advancing Translational Sciences (NCATS)
The list is not random: actives were taken first. Their share in the collection is about 7.4%.
FLuc modulator: qHTS profiling assay for firefly luciferase inhibitor/activator using purifed enzyme and Km concentrations of substrates (counterscreen for miR-21 project) | Luciferin 4-monooxygenase (Photinus pyralis), P08659 | purified FLuc, Km substrates, luminescence inhibition | Potency, µM (highest dose often 57.5 µM), without a hit: at the top dose activity change, negative = inhibition, usual class: inhibitors | actives 6.9% (n = 360,000) | AID 588342, 2011;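 also: plate controls were vehicle for no effect and reference inhibitor for full effect; nearly all actives have a fitted effect of over 55% in size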
Target sequence (P08659 whole entry, looked up): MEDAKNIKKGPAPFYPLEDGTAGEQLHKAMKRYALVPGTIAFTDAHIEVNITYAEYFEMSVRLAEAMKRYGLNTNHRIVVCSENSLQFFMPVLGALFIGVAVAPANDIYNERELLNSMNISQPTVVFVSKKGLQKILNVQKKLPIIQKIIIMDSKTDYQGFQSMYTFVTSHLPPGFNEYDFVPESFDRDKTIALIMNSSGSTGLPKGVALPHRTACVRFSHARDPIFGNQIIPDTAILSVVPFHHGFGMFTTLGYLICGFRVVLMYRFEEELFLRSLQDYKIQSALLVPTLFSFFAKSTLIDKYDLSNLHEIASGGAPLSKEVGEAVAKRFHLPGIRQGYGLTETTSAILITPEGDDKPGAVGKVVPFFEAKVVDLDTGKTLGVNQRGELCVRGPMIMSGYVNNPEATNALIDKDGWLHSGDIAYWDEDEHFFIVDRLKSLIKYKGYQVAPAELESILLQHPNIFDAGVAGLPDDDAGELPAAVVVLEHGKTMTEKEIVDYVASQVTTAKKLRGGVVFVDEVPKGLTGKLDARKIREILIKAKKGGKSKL
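Purified P. pyralis luciferase, 10 nM final, with Km-level 10 uM D-luciferin and 10 uM ATP in 50 mM Tris acetate pH 7.5, 10 mM Mg acetate, 0.01% Tween-20, 0.05% BSA; 6-point qHTS titration about 60 µM downward; luminescence read.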
Rab9 promoter act: qHTS Assay for Rab9 Promoter Activators. Huh7 Rab9 promoter-luciferase reporter, luminescence, 24 h. Potency, µM (top dose mostly 9.22 µM), for the others: at the highest dose activation, negative = inhibition, hits mostly activators. actives 2.8% (n = 320,000). AID 485297, 2010; also: % of control where 0% means no effect; nearly all actives have a fitted effect of over 60% in size
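Huh7 cells stably carrying a Rab9 promoter-luciferase reporter, 1500 cells per well in OP-MEM I with 10% FBS, treated with compound 24 hours at 37C. Luciferase activity read by luminescence after 10 minutes with Amplite reagent.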
NPC1 promoter act: qHTS Assay for NPC1 Promoter Activators | Potency, µM (titrated, usually from 9.22 µM), inactives show at the highest dose activation, hits mostly activators | actives 2.4% (n = 320,000) | Huh7 NPC1 promoter luciferase reporter, 24 h; also: % of control where 0% means no effect; nearly all actives have a fitted effect of over 60% in size
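Readout is luciferase luminescence, reflecting NPC1 promoter activation in stably transfected Huh7 cells after 24 h compound exposure at 37 °C in reduced-serum medium with 10% FBS.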
SMN2 splice up: qHTS Assay for Enhancers of SMN2 Splice Variant Expression | HEK293 SMN2-luciferase splicing reporter, luminescence, 30-36 h | Potency, µM (titrated, usually from 46.1 µM), for the others: at the highest dose activity change, positive = activation, actives largely listed as activators | actives 2.8% (n = 210,000) | AID 1458, 2008; also: % of control where 0% means no effect; nearly all actives have a fitted effect of over 55% in size
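HEK293 cells carry an SMN2 minigene-luciferase reporter in which exon 7 inclusion puts luciferase in frame. Cells were seeded at 2000 cells/well, attached for 10-12 hours, then exposed to compounds for 30-36 hours at 37C before ONE-Glo luminescence.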
ELG1 genotox: qHTS screen for small molecules that induce genotoxicity in human embryonic kidney (HEK293T) cells expressing luciferase-tagged ELG1; HEK293T ELG1-luciferase reporter, luminescence, 16 h; Potency, µM (top dose mostly 46 µM), for inactives: at the highest dose activity change, positive = activation, most hits filed as activators; actives 1.3% (n = 330,000); AID 504466, 2011; also: % of control where 0% means no effect; nearly all actives have a fitted effect of over 60% in size
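HEK293T cells expressing luciferase-tagged ELG1 were exposed to compound or DMSO vehicle for 16 hr at 37 °C and 5% CO2. Luciferase activity was then measured with ONE-Glo after 30 min at room temperature.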
* marks the source's active call; other numbers are inactive results; [ ] = remark or other dose. Calls follow the shape of the dose curve; as a rule, active = well fitted curve in the direction sought with a large enough effect; inconclusive = small, poorly fitted or top-dose-only effect, or another doubt; inactive = no such curve, though single readings can be large; an effect the other way counts as inactive or inconclusive. Potency is read from the fitted curve at half-maximal effect.

For Cc1nc(NC(=O)c2ccc(OCC(C)C)cc2)sc1Cc1ccc2c(c1)OCO2 the results were FLuc modulator 21µM*, Rab9 promoter act inconclusive, NPC1 promoter act 18%, SMN2 splice up -21% and ELG1 genotox -3%.
`COC(=O)C1=C(C(=O)OC)[C@@H]2Nc3ccccc3[C@@]23C[C@@H](C(=O)OC)N(S(=O)(=O)c2ccc(OC)cc2)C3=N1` gave SMN2 splice up 15%[9.22 µM].
`N#C/C(=C\c1ccc(-c2cc(Cl)ccc2Cl)o1)C(=O)Nc1ccccc1C(=O)O` gave FLuc modulator 4.3µM* and SMN2 splice up -1%.
CCOCCCNC(=O)c1c[nH]c2c(CC)cccc2c1=O was read as FLuc modulator -6%, Rab9 promoter act 2%, NPC1 promoter act -2%, SMN2 splice up 2% and ELG1 genotox 0%.
`Cc1ccccc1N=C1NC(=O)CS1` gave FLuc modulator 0%, Rab9 promoter act 3%, NPC1 promoter act -3%, SMN2 splice up -11% and ELG1 genotox 1%.
Screening Cn1cccc1C(=O)OCC(=O)Nc1sccc1C#N returned ELG1 genotox 21µM*.
`COc1ccc(-c2cc3cc(OC)c(OC)cc3c(C)n2)cc1C` gave FLuc modulator 17µM*, Rab9 promoter act -1%, NPC1 promoter act 2% and ELG1 genotox 0%.
For CCC(C)NC(=O)CSc1nnc(-c2cc(-c3ccc(C)cc3)nc3ccccc23)n1N (stereo not drawn) the results were FLuc modulator 11µM*, Rab9 promoter act 0%, NPC1 promoter act -1%, SMN2 splice up -5% and ELG1 genotox -5%.
CCCN1CCN(C(=S)Nc2ccc(SC(F)F)cc2)CC1 was read as FLuc modulator 13µM*, Rab9 promoter act 6%, NPC1 promoter act -2%, SMN2 splice up -19% and ELG1 genotox 1%.
For O=C(Cn1c(/C=C/c2ccccc2)nc2ccccc21)Nc1ccc(F)cc1 the results were FLuc modulator 4.8µM*, Rab9 promoter act inconclusive, NPC1 promoter act 21%, SMN2 splice up inconclusive and ELG1 genotox inconclusive.
O=C(c1ccc2c(c1)N(Cc1cccc(Cl)c1)C(=O)c1ccccc1S2=O)N1CCN(c2cccc(C(F)(F)F)c2)CC1 (stereo not drawn) was read as FLuc modulator 0%.
Screening Cc1cccc(NC(=S)NNC(=O)c2csc(C(C)C)c2)c1 returned FLuc modulator 5.4µM*, Rab9 promoter act 1.8µM*, NPC1 promoter act 2.5µM*, SMN2 splice up 11µM* and ELG1 genotox 13%.
For Cc1ccc(N2CC(O)(c3cccs3)[N+]3=C2CCCC3)cc1 (stereo not drawn) the results were FLuc modulator 6%, Rab9 promoter act -1%, NPC1 promoter act -3%, SMN2 splice up -12% and ELG1 genotox 0%.
CCCCN=Cc1sc2ccc(OCC)cc2c1O was read as FLuc modulator 21µM*, Rab9 promoter act 24%, NPC1 promoter act 17%, SMN2 splice up 16% and ELG1 genotox 14%.
`CCOc1ccc(/C=N/NC(=O)c2ccccc2C)cc1CN1CC2CC(C1)c1cccc(=O)n1C2` (stereo not drawn) gave FLuc modulator 3%, Rab9 promoter act 1%, NPC1 promoter act -1% and ELG1 genotox 2%.
`CCOC(=O)c1cccnc1SCC(=O)Nc1ccc(C)cc1C` gave FLuc modulator -9%.
Screening NC(=NC1CCCCC1)NS(=O)(=O)c1ccccc1 returned FLuc modulator 2%, Rab9 promoter act -6%, NPC1 promoter act -4% and ELG1 genotox -2%.
`COc1ccc(Nc2cc(C(=O)NCc3cccnc3)c3ccccc3n2)c(OC)c1` gave FLuc modulator 11µM*, Rab9 promoter act -9%, NPC1 promoter act 1%, SMN2 splice up -8% and ELG1 genotox -6%.
Screening CCOC(=O)CC(=O)CSc1nnc2sc3ccccc3n12 returned FLuc modulator inconclusive, Rab9 promoter act 3%, NPC1 promoter act 3%, SMN2 splice up -10% and ELG1 genotox 4%.
O=C(O)c1cccc(NC(=O)c2ccc3c(c2)C(=O)N(C2CCCCC2)C3=O)c1 was read as FLuc modulator 0.19µM*, Rab9 promoter act 1µM*, NPC1 promoter act 1.6µM* and ELG1 genotox inconclusive.
`CC(=O)c1cccc(NC(=O)c2cnn(-c3cccc(C)c3)c2-n2cccc2)c1` gave FLuc modulator 0%.
For COc1ccc(OC)c(NC(=O)Nc2ccc(Cl)cc2)c1 the results were FLuc modulator 19µM*, Rab9 promoter act 7%, NPC1 promoter act 1%, SMN2 splice up -5% and ELG1 genotox -2%.
Screening NC(=O)c1cccc(C[C@H](C(=O)O)N2C(=O)c3ccc(C(=O)O)cc3C2=O)c1 returned FLuc modulator -2%, Rab9 promoter act -3% and NPC1 promoter act -1%.
For COc1cc(C(C)=O)ccc1OCC(=O)Nc1ccc2nc(C)sc2c1 the results were Rab9 promoter act -2%, NPC1 promoter act 1% and ELG1 genotox 3%.
Screening COc1ccc(NC(=S)Nc2cc(C)ccn2)c(OC)c1 returned FLuc modulator 2.7µM*, Rab9 promoter act inconclusive, NPC1 promoter act inconclusive, SMN2 splice up 11µM* and ELG1 genotox inconclusive.
Cc1cc(NC(=O)c2ccc(-c3ccc(Br)cc3)o2)cc(-c2nc3ncccc3o2)c1O was read as FLuc modulator 3% and SMN2 splice up 25%.
Cc1cc(C(=O)C(C)OC(=O)c2ccc(NC(=O)CC#N)cc2)c(C)n1-c1ccccc1 (stereo not drawn) was read as FLuc modulator 17µM*, Rab9 promoter act -3%, NPC1 promoter act 1% and ELG1 genotox 30%.
For CC(=O)c1c(C)[nH]c(C(=O)Nc2cc(C)cc(C)c2)c1C the results were FLuc modulator inconclusive, Rab9 promoter act 7%, NPC1 promoter act -2%, SMN2 splice up -11% and ELG1 genotox inconclusive.
For Cc1ccc(Cl)cc1N1CCN(CCNC(=O)Nc2ccccc2Cl)CC1 the results were FLuc modulator 4% and SMN2 splice up 9%.
Screening Cc1cccc(OCc2nnc(SCC(=O)Nc3ccc(C)c(Cl)c3)o2)c1 returned FLuc modulator -16%, Rab9 promoter act -4%, NPC1 promoter act -2%, SMN2 splice up -5% and ELG1 genotox -2%.
Screening Cc1ccccc1Nc1nc(N)nc(COC(=O)CCS(=O)(=O)c2ccc(Cl)cc2)n1 returned FLuc modulator -5%, Rab9 promoter act 0%, NPC1 promoter act -1% and ELG1 genotox 1%.
`C/C(=N\NC(=O)c1c(Br)c(C)nn1C)c1cccc(NC(=O)c2ccccc2C)c1` gave FLuc modulator 12µM*, Rab9 promoter act -5%, NPC1 promoter act 2%, SMN2 splice up -3% and ELG1 genotox 1%.
CC(C)COn1c(=S)[nH]c2ccccc2c1=O was read as FLuc modulator 21µM*, Rab9 promoter act 11%, NPC1 promoter act 9%, SMN2 splice up -5% and ELG1 genotox inconclusive.
